Assay results taken from ChEMBL document CHEMBL3433997, “St. Jude Leishmania screening dataset” (2016).

Tests used:
Type in all cases: functional
[1] = target: Solute carrier family 2, facilitated glucose transporter member 1 (Homo sapiens) (UniProt P11166); assay: ST_JUDE_LEISH: Cytotoxicity at 2uM final concentration against transgenic Leishmania Mexicana promastigotes LmGLUT1 that are glucose transport deficient and complemented with the human glucose transporter GLUT1. Activity is measured by DNA content using SYBR green in vitro
Solute carrier family 2, facilitated glucose transporter member 1 (Homo sapiens), sequence (P11166 whole entry): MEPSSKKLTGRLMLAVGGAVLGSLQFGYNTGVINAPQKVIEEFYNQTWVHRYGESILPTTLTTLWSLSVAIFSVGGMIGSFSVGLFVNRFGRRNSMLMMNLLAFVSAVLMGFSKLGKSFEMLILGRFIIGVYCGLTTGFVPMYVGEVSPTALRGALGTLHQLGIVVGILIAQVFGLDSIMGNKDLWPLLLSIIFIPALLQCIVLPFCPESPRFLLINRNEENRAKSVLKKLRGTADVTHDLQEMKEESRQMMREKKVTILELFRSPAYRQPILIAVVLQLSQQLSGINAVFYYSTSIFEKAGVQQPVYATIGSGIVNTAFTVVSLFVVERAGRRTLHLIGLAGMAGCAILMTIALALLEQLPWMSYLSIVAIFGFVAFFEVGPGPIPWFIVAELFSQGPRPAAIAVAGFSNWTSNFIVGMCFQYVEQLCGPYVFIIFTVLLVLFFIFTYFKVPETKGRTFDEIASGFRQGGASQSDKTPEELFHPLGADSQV

[2] = target: Hexose transporter 1 (Plasmodium falciparum) (UniProt O97467); assay: ST_JUDE_LEISH: Cytotoxicity at 2uM final concentration against transgenic Leishmania Mexicana promastigotes LmPfHT that are glucose transport deficient and complemented with the Plasmodium falciparum hexose transporter. Activity is measured by DNA content using SYBR green in vitro
[3] = target: Glucose transporter (Leishmania mexicana) (UniProt O61059); assay: ST_JUDE_LEISH: Cytotoxicity at 2uM final concentration against transgenic Leishmania Mexicana promastigotes LmGT2 that are glucose transport deficient and complemented with the L. Mexicana glucose transporter 2. Activity is measured by DNA content using SYBR green in vitro

| Compound | inhibition [1] [%] | inhibition [2] [%] | inhibition [3] [%] |
| --- | --- | --- | --- |
| CC1(C)CCC(C)(C)c2c1ccc(C1CCN(CCCCNC(=O)c3ccc(-c4ccc(C#N)cc4)cc3)CC1)c2OCC(N)=O | 3.73 | 4.26 | 4.33 |
| Cc1cc(N[C@@H](Cc2ccccc2)C(=O)NCCc2ccccc2)nc(NCCOc2ccccc2)n1 | 5.12 | 5.84 | 2.55 |
| Cc1ccc(-c2ccc(NC(=O)N3CCc4cc(Br)c(N5CCN(C)CC5)cc43)cc2)cn1 | 2.03 | 1.29 | 2.24 |
| COc1ccc(-c2ccc(NC(=O)c3ccc(F)cc3)cc2)cc1CNC(C)C | 0.84 | 1.24 | 4.68 |
| Cc1ccc2c(c1C)NC(=O)C21NN=C(c2ccccc2)S1 (stereo not given) | -1.86 | -1.15 | -2.33 |
| CCCCCCn1c(Sc2ccc(C#N)c([N+](=O)[O-])c2)nnc1-c1cccs1 | 5.52 | 6.91 | -0.09 |
| COc1ccc(-c2nc(NC(=O)Cc3ccc(OC)c(OC)c3)sc2C)cc1 | 1.75 | 3.07 | 1.83 |
| O=C(Nc1cccc(C(F)(F)F)c1)Nc1cc(F)c(F)cc1Cl | 1.86 | 1.72 | 2.36 |
| O=C(NC1CCN(c2ccc(F)cc2[N+](=O)[O-])CC1)c1cccs1 | 4.31 | 3.82 | 2.71 |
| COc1ccc(CCN(C)CCCCNC(=O)c2ccc(NC(=O)c3ccc(Cl)cc3)cc2)c(OC)c1 | 1.64 | 2.15 | 2.45 |
| O=C(Nc1ccccc1)N(Cc1ccccc1-c1cccc(CNCCc2ccccc2)c1)C1CCN(Cc2ccccc2)CC1 | -1.02 | 0.26 | -0.84 |
| COC(=O)c1cccc(CNCc2ccc(-c3cccc(-c4nc5ccccc5[nH]4)c3)cc2)c1 | -2.56 | -1.88 | 0 |
| O=C(Nc1ccc([N+](=O)[O-])cc1Cl)c1cc2ccccc2cc1O | 0.6 | 1.59 | 1.3 |
| O=C(Nc1cccc(CN2CCCN(CC3CC3)CC2)c1)c1ccc(-c2ccccc2)cc1 | 3.62 | 4.69 | -0.4 |
| Fc1ccc(-c2cncc(-c3ccc(F)cc3)n2)cc1 | 9.28 | 6.64 | 8.06 |
| CCCN(Cc1ccc(OCC)cc1)Cc1cc(=O)c2cc(Cl)ccc2[nH]1 | 8.02 | 8 | 7.1 |
| Cc1cccc2nc(-c3ccc(-c4ccc(NC(=O)C(C)CN(C)C)cc4)cc3)[nH]c12 (stereo not given) | 11.2 | 9.44 | 5.39 |
| COc1ccc(CNCc2ccc(-c3ccc(-c4nc5cc(F)ccc5[nH]4)cc3)cc2)cc1 | 5.49 | 5.38 | 1.74 |
| Cc1cc2nc(-c3ccc(C(=O)NCc4ccc(C(C)(C)C)cc4)cc3)[nH]c2cc1C | 3.51 | 2.34 | -0.6 |
| O=C(Nc1cc(Cl)ccc1O)c1cc(-c2ccccc2O)no1 | -2.41 | -2.61 | -2.64 |
| Cn1nc(-c2cccc(CNCCc3cccs3)c2)c2cnc(NC3CCCC3)nc21 | 5.58 | 5.16 | 5.1 |
| CCOc1ccc2c(=NN=Cc3ccc(OC)c(OC)c3)cc(C)[nH]c2c1 | 4.95 | 3.84 | -0.04 |
| C=CC[C@H](C[C@H](O)[C@H](Cc1ccccc1)NC(=O)c1ccc(-n2cccn2)cc1)C(=O)NC1CCCCC1 | 9.63 | 9.73 | 9.59 |
| Cn1cncc1CNCc1ccc(-c2cccc(-c3nc4ccccc4[nH]3)c2)cc1 | -1.06 | -1.22 | -4.84 |

| Compound | inhibition [1] [%] | inhibition [2] [%] | inhibition [3] [%] |
| --- | --- | --- | --- |
| CCN(CC)CCN(Cc1ccc(-c2ccc(C(F)(F)F)cc2)cc1)C(=O)Cn1c(CCc2ccc(F)c(F)c2)nc(=O)c2ccccc21 | 1.89 | 0.22 | 1.08 |
| COC(=O)c1cccc(CN(CCC(O)(C(F)(F)F)C(F)(F)F)C(=O)CC2CCCC2)c1 | 3.39 | 1.44 | 1.91 |
| COc1ccc(CN2CCC(NCc3ccc(C(F)(F)F)cc3)CC2)cc1 | 19.2 | 14.1 | 14 |
| COc1cc(C2CCN(CCCCNC(=O)c3ccc(NC(=O)c4cc(C(F)(F)F)cc(C(F)(F)F)c4)cc3)CC2)ccc1OC(C)C | 1.12 | 0.93 | 1.71 |
| CCC[C@@H]([C@@H](CC1CCCCC1)C(=O)N[C@H](C(=O)Nc1ccccn1)[C@H](C)CC)N(O)C=O | 3.49 | 3.35 | 2.88 |
| N#Cc1ccc(N/C(=N\c2cccc(Cl)c2Cl)NC2Cc3ccccc3C2)c(O)c1 | 2.33 | 2.84 | 3.97 |
| CCN(CC)CCN(Cc1ccc(-c2ccc(C(F)(F)F)cc2)cc1)C(=O)c1c[nH]c2ccc(Br)cc12 | 1.48 | 1.01 | 2.1 |
| CCOC(=O)c1ccc(N2CCN(c3cc(C)ccc3C)CC2)c(NC(=O)Nc2ccc(Cl)c(Cl)c2)c1 | 0.52 | 0.93 | -0.25 |
| CCOc1c(Br)cc(C)cc1CNCCCNc1nc2ccccc2[nH]1 | 1.35 | -0.49 | 1.33 |
| COc1ccc(CNCc2ccccc2)cc1-c1cccc(S(=O)(=O)NCCN2CCCC2)c1 | 1.03 | 1.05 | -3.15 |
| COc1ccc(NC(=O)[C@H](Cc2ccccc2)Nc2cc(C)nc(NCCc3ccc(F)cc3)n2)cc1 | 11.8 | 13 | 10 |
| Cc1cc(NCCCCCCN)nc(Nc2ccc(Cl)cc2)n1 | 5.87 | 5.27 | -0.67 |
| Cn1nc(-c2ccc(CNC3CCc4ccccc43)cc2)c2cnc(NCCCN3CCCC3)nc21 (stereo not given) | 7.46 | 13.8 | 8.91 |
| CCCCCCNc1cc(C)nc(NC(=N)Nc2cccc(C(F)(F)F)c2)n1 | 1.36 | 3.48 | 4.89 |
| CC1CCc2c(C(=O)N3CCc4ccccc4C3)csc2C1 (stereo not given) | 1.39 | 0.87 | 0 |
| CC(C)CCN1CCCN(Cc2cccc(NC(=O)c3cc4ccccc4s3)c2)CC1 | -0.92 | 0.43 | 2.29 |
| CN(c1ccc2c(c1)nc(NC(=O)C1(c3cc(F)ccc3F)CC1)n2C)c1ccnc(Nc2cccc(CS(C)(=O)=O)c2)n1 | -0.91 | 0.33 | -1.29 |
| O=C(Nc1cccc(-c2ccc(-c3nc4ccccc4[nH]3)cc2)c1)c1ccncc1 | 8.95 | 4.33 | 2.5 |
| CC(C)CNC(=O)c1cncc(-c2ccc(CNC3Cc4ccccc4C3)cc2)c1 | -0.34 | 1.58 | -0.51 |
| O=C(NCc1cccnc1)C(c1cc2ccccc2o1)N1CCN(C(c2ccccc2)c2ccccc2)CC1 (stereo not given) | 1.36 | 2.1 | 0.65 |
| CCc1ccc(C2CCN(CCCCNC(=O)c3ccc(NC(=O)c4ccc(Cl)cc4)cc3)CC2)c(OC(C)=O)c1 | 3.29 | 3.47 | 3.54 |
| C=C[C@]1(C)C[C@@H](OC(=O)CSC2CN3CCC2C3)[C@@]2(C)C3C(=O)CC[C@@]3(CC[C@H]2C)[C@@H](C)[C@@H]1O (stereo not given in full) | 72.8 | 73.2 | 59 |
| CCN(CC)c1ccc(-c2nc3cc(Cl)cnc3[nH]2)cc1 | 5.04 | 5.32 | 3.88 |
| O=C(Nc1cccc(F)c1)N(Cc1ccc(-c2ccc(CN3CCNCC3)cc2)cc1)C1CCN(Cc2ccccc2)CC1 | -0.04 | -0.99 | -1.59 |

| Compound | inhibition [1] [%] | inhibition [2] [%] | inhibition [3] [%] |
| --- | --- | --- | --- |
| Oc1cccc(Nc2nc(NCc3ccccc3)c3ccccc3n2)c1 | 22.9 | 19.9 | 11.8 |
| Cc1cccc2nc(-c3cccc(-c4cccc(CNCC5CCCO5)c4)c3)[nH]c12 (stereo not given) | 1.16 | 0.17 | 1.17 |
| COc1ccc(-n2nc(C)c3c2NC(=O)CC3c2ccccc2OCc2ccc(F)cc2)cc1 (stereo not given) | 4.97 | 4.4 | 5.62 |
| Cc1cc(NCC2CCN(CC3CCCCC3)C2)nc(Nc2ccc(Br)cc2)n1 (stereo not given) | 8.49 | 7.88 | 3.47 |
| Nc1ccc(-c2nc3cc(Oc4ccc5[nH]c(-c6ccc(N)cc6)nc5c4)ccc3[nH]2)cc1 | -3.07 | 0.6 | -0.55 |
| CCOC(=O)c1c[nH]c2c(sc3cc(OC)ccc32)c1=O | -0.83 | -0.51 | -0.47 |
| Cc1cc(C)c(CON2C(=N)N=C(N)NC2(C)C)cc1C | -0.51 | -0.15 | -0.63 |
| O=C(Nc1ccc(OC2CCN(Cc3ccc(F)cc3)CC2)c(Cl)c1)c1ccoc1 | 2.65 | 2.09 | 3.99 |
| O=S(=O)(Nc1cccc(CCN2CCC(N3CCCCC3)CC2)c1)c1cccc(C(F)(F)F)c1 | 0.17 | 3.24 | 0.82 |
| COc1cc(C(=O)NC2CCN(Cc3ccccc3)CC2)ccc1-c1nc2c(Cl)cc(C(F)(F)F)cc2[nH]1 | 5.51 | 3.32 | 3.49 |
| CC(C)(C)c1ccc(CN(C[C@@H](O)CNS(=O)(=O)c2cc(Cl)cc(Cl)c2)C(C)(C)C)cc1 | 0.82 | 0.36 | -0.02 |
| O=C(NC1CC1)c1ccc(N2CCOc3ccc(Cl)cc32)s1 | 2.19 | 1 | 1.54 |
| CC[C@@]1(O)C(=O)OCc2c1cc1n(c2=O)Cc2c-1nc1cc3c(cc1c2CN1CCN(C)CC1)OCCO3 | 7.46 | 15 | 3.83 |
| COc1c(C2CCN(CCCCNC(=O)c3noc(-c4ccc(C#N)cc4)n3)CC2)ccc2c1CCCC2 | 2.99 | 1.9 | 2.85 |
| Cc1nccn1CCNC(=O)CN1CCC2(CCC1=O)CC(=O)c1ccccc1O2 (stereo not given) | 8.32 | 7.32 | 7.28 |
| CC(C)Cn1cc(C2CCN(CCN3CCC(CNC(=O)c4ccc(-c5ccc(C(F)(F)F)cc5)cc4)CC3)CC2)c2ccccc21 | 2.78 | 3.07 | 2.25 |
| CCOC(=O)c1ccc2[nH]c(-c3ccc(C(=O)NC4CCN(Cc5ccccc5)CC4)s3)nc2c1 | 4.45 | 4.85 | 0.16 |
| CCOC(=O)[C@H](Cc1cc([N+](=O)[O-])c(Oc2ccc(OC)c(Cc3ccc(OC)c(C(C)C)c3)c2)c([N+](=O)[O-])c1)NC(=O)C(F)(F)F | 10.8 | 9.19 | 12.6 |
| N=C(NCCc1ccc(Cl)cc1)c1ccc(Cl)c(Cl)c1 | 2 | 2.64 | 1.15 |
| CCn1c2c(c(=N)c3ccccc31)CCC2 | -0.78 | -2.72 | -1.61 |
| N#Cc1cccc(C(=O)Nc2cccc(-c3cccc(CN4CCNCC4)c3)c2)c1 | 4.13 | 6.34 | 3.25 |
| CN1CCN(c2ccnc3cc4c(cc23)N(C(=O)Nc2ccc3c(c2)CCCC3=O)CC4)CC1 | 1.37 | 1.56 | 0.75 |
